PLK1 PBD inh – Plk1 (human) PBD binding inhibition; 97,000 tested, 0.13% active; Plk1 PBD phosphopeptide binding, fluorescence polarization; inhibition, %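 (tested at about 20 µM)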; in the data active = inhibition above about 34%, passing the limit was not always enough
FAK blocker – inhibitors of human focal adhesion kinase | biochemical FAK kinase activity assay | Q05397 | AID 727 | inhibition, %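 (tested at 7 µM)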 | 97,000 tested, 0.84% active;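 also: 0% = DMSO and 100% = reference compound high control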
EphB4 antag – EphB4-ephrin-B2 interaction antagonism; P54760; EphB4 LBD / TNYL-RAW-Alexa532 peptide, fluorescence polarization; inhibition, % at 7 µM; 97,000 tested, 0.15% active; AID 720;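 active = inhibition above the screen-wide mean inhibition plus 3 SD, cut at about 15% in these data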;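 also: 0% = DMSO wells and 100% = excess unlabeled TNYL-RAW peptide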
PLK1 inh – inhibitors of human PLK1 kinase. P53350. recombinant PLK1 kinase, TR-FRET peptide phosphorylation. inhibition, % at 10 µM. 97,000 tested, 0.53% active. AID 619;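 active = inhibition of 50% or more in the single-concentration screen; inactive = inhibition below 50%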;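 also: 0% = DMSO max control and 100% = H-89 dihydrochloride min control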
Smad3 inh – blocks human Smad3 binding to FoxH1 peptide; P84022; TR-FRET Smad3/Dy647-FoxH1 peptide binding, europium anti-His; inhibition, % at 25 µM; 88,000 tested, 0.29% active; AID 630;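 active = compounds that reduce the energy-transfer binding signal between the protein and its labelled peptide by more than half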;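 also: 0% = Smad3 plus labelled peptide maximal FRET and 100% = peptide-only background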
Target sequence (P84022 whole entry, looked up): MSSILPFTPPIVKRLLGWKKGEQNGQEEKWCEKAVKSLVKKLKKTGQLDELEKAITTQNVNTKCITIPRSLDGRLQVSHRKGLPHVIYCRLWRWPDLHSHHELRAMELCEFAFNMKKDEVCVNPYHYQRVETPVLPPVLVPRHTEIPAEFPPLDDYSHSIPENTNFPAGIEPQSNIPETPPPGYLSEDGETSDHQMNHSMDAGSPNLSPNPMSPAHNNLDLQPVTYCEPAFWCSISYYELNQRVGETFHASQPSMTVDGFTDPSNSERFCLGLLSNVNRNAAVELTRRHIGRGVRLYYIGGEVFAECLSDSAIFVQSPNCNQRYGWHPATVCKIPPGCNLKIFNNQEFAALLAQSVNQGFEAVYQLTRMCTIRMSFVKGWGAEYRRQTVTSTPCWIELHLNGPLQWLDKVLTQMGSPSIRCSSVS
FAK inh confirm – FAK (human) inhibition confirmed. shares compounds with FAK blocker. FAK kinase biochemical inhibition assay. inhibition, % at 7 µM. 750 tested, 28% active. AID 794
An asterisk follows results filed as active. In the library only some 1.6% were active in any assay of this set; here they are far more common. Rule as the data show it, unless noted: active = inhibition above about 19%; inactive = the rest.

Screening O=C(C1COc2ccccc2O1)N1CCc2ccccc21 (stereo not drawn) returned PLK1 PBD inh -18, FAK blocker 24*, EphB4 antag 9, PLK1 inh -22, Smad3 inh 12 and FAK inh confirm 7.
Screening O=C(N/N=C/c1cccs1)c1cc(-c2ccc3ccccc3c2)n[nH]1 returned PLK1 PBD inh 34, FAK blocker 20*, EphB4 antag 2, PLK1 inh -8 and FAK inh confirm 2.
CN1C(=O)/C(=C/c2cn(CC(=O)N3CCCCC3)c3ccccc23)c2ccccc21 was read as PLK1 PBD inh 14, FAK blocker 26*, EphB4 antag 9, PLK1 inh -4, Smad3 inh 7 and FAK inh confirm 28*.
Cc1oc(C(C)(C)C)cc1C(=O)N1CCCC1C(=O)O (stereo not drawn) was read as PLK1 PBD inh -7, FAK blocker 2, EphB4 antag -1, PLK1 inh -10 and Smad3 inh 14.
`O=c1cc(CSc2nnc(-c3cccs3)n2Cc2ccccc2)nc2sc3ccccc3n12` gave PLK1 PBD inh 8, FAK blocker 31*, EphB4 antag 6, PLK1 inh -7, Smad3 inh 8 and FAK inh confirm 4.
`O=C(Nc1ccc(N2CCCCC2)cc1)c1ccccc1` gave PLK1 PBD inh -7, FAK blocker 5, EphB4 antag 3 and PLK1 inh -22.
Cc1ccc2nc3c(c(C(=O)O)c2c1)CCC3 was read as PLK1 PBD inh -15, FAK blocker 1, EphB4 antag 2, PLK1 inh 1 and Smad3 inh 7.
Cc1nnc(NC(=O)CSc2ncnc3c2cnn3-c2ccccc2C)s1 was read as PLK1 PBD inh -13, FAK blocker 30*, EphB4 antag -2, PLK1 inh -11 and FAK inh confirm 2.
Screening c1ccc(-c2cc(-c3cc(-c4ccccn4)[nH]n3)n[nH]2)nc1 returned Smad3 inh 7.
For O=[N+]([O-])c1cccc(/C=N/NC2=CS(=O)(=O)C=C2)c1 the results were Smad3 inh 6.
Cc1nnc(SCC(=O)NCCc2ccccc2)[nH]c1=O was read as PLK1 PBD inh -14, FAK blocker -4, EphB4 antag -3, PLK1 inh -3 and Smad3 inh -8.
For O=c1oc2c3c4c(cc2s1)CCCN4CCC3 the results were PLK1 PBD inh 14, FAK blocker 20*, EphB4 antag 0, PLK1 inh 21, Smad3 inh 8 and FAK inh confirm 6.
O=C(O)c1ccccc1-c1ccccc1C(=O)Nc1ccc2c(c1)Cc1cc(F)ccc1-2 was read as Smad3 inh 21.
`Cc1ccc2[nH]c3c(NCc4ccco4)ncnc3c2c1` gave PLK1 PBD inh -25, FAK blocker 34*, EphB4 antag 6, PLK1 inh -6, Smad3 inh -5 and FAK inh confirm 21*.
For Cc1ccc(NC(=O)CSc2nc3ccccc3c3nc(CCc4c(C)n[nH]c4C)nn23)cc1F the results were PLK1 PBD inh -11, FAK blocker 21*, EphB4 antag 0, PLK1 inh -11, Smad3 inh 44 and FAK inh confirm 12.
O=C(O)C(=O)/C=C(\O)c1ccc(Br)cc1 was read as Smad3 inh 9.
Cc1cc(OCC(=O)Nc2ccc(N3CCN(C(=O)c4ccco4)CC3)cc2)cc(C)c1Cl was read as PLK1 PBD inh -5, FAK blocker 69*, EphB4 antag -6, PLK1 inh -8 and FAK inh confirm 22*.
`CCc1ccc(CNc2ccc(O)cc2)cc1` gave PLK1 PBD inh 5, FAK blocker 56*, EphB4 antag 5, PLK1 inh -4, Smad3 inh 2 and FAK inh confirm 4.
COc1ccc2cc1Oc1ccc(cc1)C[C@H]1c3c(cc(OC)c4c3Oc3cc5c(cc3O4)CCN[C@H]5C2)CCN1C was read as Smad3 inh -2.
`Cn1c(=O)c2[nH]c(CCNC(=O)c3ccccc3)nc2n(C)c1=O` gave Smad3 inh -1.
`COc1ccccc1C/C(N)=N/OC(=O)COc1ccc(C)cc1` gave PLK1 inh -13.

Source: PubChem BioAssay (several laboratories)
